# Source: PubChem BioAssay AID623892 (Vanderbilt Specialized Chemistry Center, 2012)
# Values without a mark were called inactive.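 How the source made its calls: active means potentiator with a glutamate EC50 fold shift of at least 2, or antagonist at 0.5 or below; inactive means fold shift between 0.5 and 2.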
# Molecular target: Metabotropic glutamate receptor 8 (Rattus norvegicus) (UniProt P70579)
# Assay: off-target activity at rat mGlu8, profiling panel, selectivity assay for mGlu4 lead optimization, cell-based, thallium flux (AID 623892)
# Details: HEK cells rat mGlu8, thallium flux, at 10 µM
# Chain of Metabotropic glutamate receptor 8 (Rattus norvegicus) (P70579 whole entry, looked up): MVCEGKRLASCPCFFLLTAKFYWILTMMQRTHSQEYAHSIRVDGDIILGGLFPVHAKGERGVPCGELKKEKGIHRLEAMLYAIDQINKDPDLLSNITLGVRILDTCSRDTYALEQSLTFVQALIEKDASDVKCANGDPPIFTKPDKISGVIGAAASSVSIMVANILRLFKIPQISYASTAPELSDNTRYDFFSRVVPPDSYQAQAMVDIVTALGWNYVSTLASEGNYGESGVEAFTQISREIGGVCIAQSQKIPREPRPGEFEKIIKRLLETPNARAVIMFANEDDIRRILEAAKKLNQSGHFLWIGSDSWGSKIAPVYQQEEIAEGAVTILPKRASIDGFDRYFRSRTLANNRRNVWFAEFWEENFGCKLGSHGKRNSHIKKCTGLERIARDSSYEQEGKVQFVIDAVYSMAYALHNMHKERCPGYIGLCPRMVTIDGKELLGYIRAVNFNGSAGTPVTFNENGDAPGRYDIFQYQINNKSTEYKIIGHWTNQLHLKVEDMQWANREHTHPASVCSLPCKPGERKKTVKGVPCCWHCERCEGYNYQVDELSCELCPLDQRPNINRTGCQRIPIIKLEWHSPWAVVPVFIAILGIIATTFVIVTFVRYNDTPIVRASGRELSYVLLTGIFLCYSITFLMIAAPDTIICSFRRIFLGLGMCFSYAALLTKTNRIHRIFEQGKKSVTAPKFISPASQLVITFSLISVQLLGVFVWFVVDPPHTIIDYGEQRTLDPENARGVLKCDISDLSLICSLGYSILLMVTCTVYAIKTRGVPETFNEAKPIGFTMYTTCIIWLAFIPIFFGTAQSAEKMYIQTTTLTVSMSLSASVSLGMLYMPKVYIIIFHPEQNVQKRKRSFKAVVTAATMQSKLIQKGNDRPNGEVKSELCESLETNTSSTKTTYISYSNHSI
smiles,measurement,value
O=C(Nc1cccc(Cl)c1)c1ccccn1,fold shift of glutamate EC50,1.47
